Assay outcomes as filed in PubChem.
Compounds with a hit are over-represented: about 0.9% of the library has one in this group of screens.
PPARg SRC-3 ag = PPARgamma agonists recruiting SRC-3 coactivator, primary screen, biochemical | activation, % at 8 µM | 0.26% of 200,000 active | Peroxisome proliferator-activated receptor gamma (Homo sapiens), P37231 | biochemical PPARgamma/SRC-3 coactivator recruitment assay; in the data active means activation above about 23%;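 further: 0% = DMSO and 100% = reference agonist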
Target sequence (P37231 whole entry, looked up): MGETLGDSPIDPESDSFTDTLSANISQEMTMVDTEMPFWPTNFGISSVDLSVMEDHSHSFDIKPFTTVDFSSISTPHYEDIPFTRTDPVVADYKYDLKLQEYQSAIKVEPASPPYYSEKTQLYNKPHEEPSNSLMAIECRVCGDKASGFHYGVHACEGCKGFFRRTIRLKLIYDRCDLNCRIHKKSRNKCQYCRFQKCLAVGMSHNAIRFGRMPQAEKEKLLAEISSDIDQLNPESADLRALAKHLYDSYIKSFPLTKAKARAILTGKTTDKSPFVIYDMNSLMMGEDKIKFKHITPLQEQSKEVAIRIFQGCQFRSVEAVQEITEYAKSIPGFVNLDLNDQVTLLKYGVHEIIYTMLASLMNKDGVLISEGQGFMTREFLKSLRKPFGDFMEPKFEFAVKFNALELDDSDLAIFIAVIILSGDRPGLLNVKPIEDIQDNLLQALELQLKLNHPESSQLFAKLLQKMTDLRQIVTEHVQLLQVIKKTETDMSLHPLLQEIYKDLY
TR-FRET SRC-2 ct = TR-FRET signal artefacts, primary screen, artefact control for PPARgamma SRC-2 agonist project, biochemical | 0.4% of 200,000 active | TR-FRET ratio at 8 µM | TR-FRET artefact counter-screen; stronger effect = higher value | AID 1049, 2008
SRC1 TRFRET art = TR-FRET detection interference compounds, primary screen, artefact control for PPARgamma SRC-1 recruitment agonists, biochemical, TR-FRET emission ratio; TR-FRET detection artefact counter-screen; stronger effect = higher value; TR-FRET ratio at 8 µM; 0.34% of 99,000 active; in the data active means TR-FRET ratio above about 2300
SRC3 TRFRET art = TR-FRET detection interference compounds, artefact control for PPARgamma SRC-3 recruitment agonists, biochemical, TR-FRET ratio; TR-FRET artefact counter-screen, PPARgamma/SRC-3 format; stronger effect = higher value; TR-FRET ratio at 8 µM; 0.39% of 99,000 active; AID 1048, 2008
PPARg SRC2 recr = agonists of PPARg-SRC-2 recruitment, primary screen, biochemical, HTS | PPARgamma LBD-SRC-2 recruitment | Peroxisome proliferator-activated receptor gamma (Homo sapiens), P37231 | 0.34% of 200,000 active | activation, % at 8 µM; in the data active means activation above about 22%;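 further: 0% = vehicle and 100% = reference agonist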
PPARg SRC-1 ag = PPARgamma agonists recruiting SRC-1 coactivator, primary screen, biochemical. PPARgamma-SRC-1 coactivator recruitment biochemical assay. Peroxisome proliferator-activated receptor gamma (Homo sapiens), P37231. 0.41% of 200,000 active. activation, % at 8 µM; in the data active means activation above about 19%;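 further: 0% = DMSO and 100% = reference agonist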
PPARg SRC2 ag = agonists of PPARgamma SRC-2 coactivator recruitment, confirmation, biochemical, HTS; activation, % at 8 µM; biochemical SRC-2 recruitment by PPARgamma; AID 1297, 2008; shares compounds with PPARg SRC-3 ag; 52% of 790 active; in the data active means activation above about 22%;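 further: 0% = vehicle alone and 100% = reference agonist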
PPARg SRC1 ag = PPARgamma agonists recruiting SRC-1 coactivator, confirmation, biochemical | shares compounds with PPARg SRC-3 ag | PPARgamma–SRC-1 coactivator recruitment biochemical assay | activation, % at 8 µM | 43% of 790 active; in the data active means activation above about 20%;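 further: 0% = vehicle wells and 100% = reference agonist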
PPARg SRC3 conf = PPARgamma-driven SRC-3 coactivator recruitment agonists, confirmation, biochemical; activation, % at 8 µM; AID 1301, 2008; shares compounds with PPARg SRC-3 ag; biochemical PPARgamma-SRC-3 coactivator recruitment, agonist mode; 29% of 790 active; in the data active means activation above about 24%;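 further: 0% = vehicle wells and 100% = reference agonist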
* hit, by the source's call; / = no result given. Unless noted, no stated cut-off is given here; in the data, active means TR-FRET ratio above about 2000; inactive means the rest.

SMILES	PPARg SRC-3 ag	TR-FRET SRC-2 ct	SRC1 TRFRET art	SRC3 TRFRET art	PPARg SRC2 recr	PPARg SRC-1 ag	PPARg SRC2 ag	PPARg SRC1 ag	PPARg SRC3 conf
COC(=O)CNc1n[nH]c(=S)[nH]c1=O	156*	4234*	/	/	121*	100*	119*	86*	82*
Cc1cccc(C)c1NC(=O)COc1cccc(/C=N/NC(=O)C(=O)NCc2ccccc2)c1	4	1552	/	/	0	0	/	/	/
CCN(CC)c1ccc(C(=O)OCC(=O)NCC2CCCO2)cc1 (configuration not stated)	-1	1514	/	/	1	6	/	/	/
CN1CCN(C(=O)CCCOc2cc(=O)n(C)c3ccccc23)CC1	6	1511	/	/	7	6	/	/	/
CCC(C)NC(=O)C(=O)NCC1CCCN1CC (configuration not stated)	4	1460	1763	1446	11	-2	/	/	/
Cc1ccc(C)c(-n2c3nc(=O)[nH]c(=O)c-3cc3cc([N+](=O)[O-])ccc32)c1	23*	1510	1662	1545	-3	13	11	13	21
CC(C)(C)n1nc2c(c1NC(=O)Cc1ccccc1)CS(=O)(=O)C2	-3	1574	1456	1444	-8	1	/	/	/
Cc1ccccc1-c1ccc(C=Nc2c(C)n(C)n(-c3ccccc3)c2=O)o1	20	2051*	/	/	35*	24*	24*	19	17
COc1cc(N=Nc2c(C)n(C)n(-c3ccccc3)c2=O)ccc1N	11	1662	1943	1714	22	28*	2	2	3
O=C(COC(=O)c1cccc(NS(=O)(=O)/C=C/c2ccccc2)c1)Nc1ccccc1OC(F)F	2	1477	1570	1680	-1	-1	/	/	/
NS(=O)(=O)c1ccc(CCNC(=O)c2cc(-c3ccccn3)nc3ccc(Br)cc23)cc1	15	1850	2153	2530*	11	22*	5	5	6
CCN1CCN(C(=O)CSc2cc(=O)n(C)c3ccccc23)CC1	21	2412*	2968*	2490*	9	33*	29*	19	20
CC1CCCN(C(=O)c2ccc3c(c2NCCO)C(=O)c2ccccc2C3=O)C1 (configuration not stated)	17	1480	/	/	15	8	/	/	/
C=CCOc1cccc(C2C(C(=O)c3ccco3)=C(O)C(=O)N2CCN(CC)CC)c1 (configuration not stated)	0	1590	/	/	7	8	/	/	/
C=CCn1c(=S)[nH]c2scc(-c3cccs3)c2c1=O	42*	3332*	3938*	3585*	76*	68*	78*	55*	47*
CCCC(C)NC(=O)c1ccc(OCc2ccc(Cl)cc2)c(OC)c1 (configuration not stated)	57*	1657	2154	1723	23*	62*	31*	56*	48*
CC(=O)CSc1ccc(-c2nc3cc(C)c(C)cc3[nH]2)cn1	0	1502	1783	1677	0	-2	/	/	/
Cc1occc1C(=O)N/N=C/c1c[nH]c2ccccc12	10	1606	/	/	2	19*	3	1	2
O=C(Nc1cccc(S(=O)(=O)N2CCOCC2)c1)c1c2c(nc3ccccc13)CCC2	2	1416	1853	1681	-8	1	/	/	/
Cc1cc(-c2ccc(Cl)cc2)c(C#N)c(N)n1	19	1825	/	/	12	19*	3	1	0
N#Cc1ccc(-c2ccc3c(c2)OCO3)nc1SCC(=O)OCc1ccccc1	46*	1976*	/	/	10	40*	51*	43*	25*
O=C1NC(c2ccccc2)C(C(=O)c2cccs2)=C1O (configuration not stated)	14	1704	/	/	10	20*	10	8	7
Cn1c(=S)[nH]c2scc(-c3cccs3)c2c1=O	27*	2702*	3197*	2495*	42*	50*	57*	41*	37*
CCOC(=O)C1=C(C)OC(N)=C(C#N)C1c1cc2cc(C)ccc2nc1N1CCCCC1 (configuration not stated)	62*	2305*	/	/	40*	38*	62*	44*	42*
Cc1cc(NS(=O)(=O)c2ccc(NC(=O)c3ccco3)cc2)no1	15	1513	/	/	5	21*	-1	-4	0
SMILES	PPARg SRC-3 ag	TR-FRET SRC-2 ct	SRC1 TRFRET art	SRC3 TRFRET art	PPARg SRC2 recr	PPARg SRC-1 ag	PPARg SRC2 ag	PPARg SRC1 ag	PPARg SRC3 conf
CCC(OC(=O)c1cc2sccc2n1C)C(=O)NCC1CCCO1 (configuration not stated)	11	1531	/	/	11	22*	12	17	17
CCCC1CCC(C(=O)Nn2c(C)nc3ccccc3c2=O)CC1 (configuration not stated)	3	1484	/	/	-3	5	/	/	/
COc1cccc(C2C(C(=O)c3cc4cccc(OC)c4o3)=C(O)C(=O)N2c2cc(C)on2)c1OC (configuration not stated)	45*	2236*	/	/	35*	33*	41*	28*	26*
COc1ccc(-c2noc(Cc3cccs3)n2)cc1	4	1628	/	/	2	1	/	/	/
CN1CCc2nc3sc(C(=O)NCc4ccccc4)c(N)c3cc2C1	16	1733	2218	1839	24*	13	6	6	7
COc1ccc(C2C(C(=O)c3cccs3)=C(O)C(=O)N2c2nncs2)cc1 (configuration not stated)	26*	1901	/	/	13	27*	24*	19	14
COc1cc(/C=C/CN2CCN(Cc3ccc(C)o3)C(CCO)C2)ccc1O (configuration not stated)	2	1578	1897	1730	0	9	/	/	/
COc1ccc(/C=C2/C(=O)N(Cc3ccccc3)N=C2C)cc1	4	1595	1736	1500	0	1	/	/	/
Cn1c(-c2sc3cc(C(F)(F)F)cnc3c2-c2cccnc2)n[nH]c1=S	30*	1633	/	/	19	19*	72*	57*	44*
CC(C)NC(=O)c1ccc(C2SCC(=O)N2Cc2ccccc2)cc1 (configuration not stated)	-13	1676	/	/	3	3	/	/	/
C=CCOc1c(Cl)cc(CNc2ccc(N(C)C)cc2)cc1OC	120*	2956*	/	/	103*	60*	9	9	6
